Shown are actives, neighbours in structure and some others; about 6.8% of the full set was active somewhere.
USP28 block – inhibitors of human USP28 deubiquitinase; hit rate 3% among 47,000; Q96RU2; inhibition, % at 25 µM; purified USP28, Ub-rhodamine cleavage fluorescence, 30 min
USP10 inh – inhibitors of human USP10 deubiquitinase. inhibition, % at 20 µM. Q14694. purified USP10, Ub-rhodamine fluorescence, 60 min. hit rate 1.1% among 47,000
USP8 inh – inhibitors of human USP8 deubiquitinase; inhibition, % at 20 µM; purified USP8, Ub-rhodamine cleavage fluorescence, 30 min; hit rate 4.2% among 47,000; P40818
USP7 inh – inhibitors of human USP7 deubiquitinase; purified USP7, Ub-rhodamine cleavage fluorescence; inhibition, % at 20 µM; hit rate 0.3% among 47,000; AID 1645854
OTUD3 inh – human OTUD3 deubiquitinase inhibition. purified OTUD3, Ub-rhodamine fluorescence, 2 h. Q5T2D3. inhibition, % at 25 µM. hit rate 0.7% among 47,000
UCHL1 block – human UCHL1 deubiquitinase inhibition | AID 1645859 | hit rate 0.2% among 47,000 | P09936 | purified UCHL1, Ub-rhodamine cleavage fluorescence | inhibition, % at 20 µM
Hits are given with their value; . = inactive. No stated cut-off is given here; in the data, active means inhibition above about 30%; inactive means the rest.

SMILES	USP28 block	USP10 inh	USP8 inh	USP7 inh	OTUD3 inh	UCHL1 block
CC1=C(C#N)C(C(F)(F)F)(C(F)(F)F)N=C(Cc2ccccc2)N1	.	.	.	.	.	.
O=C1CC(c2ccc(C(F)(F)F)cc2)c2c(nc(-c3ccccc3)[nH]c2=O)N1 (centres undefined)	.	.	65	.	.	.
COc1ccc(CC(=O)OCC(=O)N2c3ccccc3NC(=O)C2(C)C)cc1	.	.	32.9	.	.	.
CC(=O)N1CC2(CCN(C(=O)Nc3ccccc3)CC2)C2(CCN(C)C2=O)C1 (centres undefined)	.	.	.	.	.	.
O=C(CC1CCCCC1)N1CCC[C@@H]1Cn1nnc(-c2cccnc2)n1	.	.	.	.	.	.
CC1CC(=O)c2c(cc3c(-c4c(O)cc(O)c5c(O)c6c(cc45)OC(C)CC6=O)c(O)cc(O)c3c2O)O1 (centres undefined)	85.2	82.5	78.5	74.2	78.5	83.4
CN1Cc2c(C(=O)NC(C)(C)C)ncn2-c2ccccc2S1(=O)=O	.	.	.	.	.	.
Cc1ccc(S(=O)(=O)NCc2cnc(C3CCCCO3)nc2)cc1 (centres undefined)	.	.	.	.	.	.
Cn1cc(CCCC(=O)NCc2cccc(Cl)c2)c2ccccc21	.	.	.	.	.	.
Cc1nn(-c2cccc(F)c2)c2c1c(C)c(CCC(=O)NCc1ccccc1)c(=O)n2C	.	.	.	.	.	.
Cc1ccc(C(C(=O)NCc2ccc3c(c2)OCO3)N(C(=O)c2ccc3c(c2)OCCO3)C2CCCC2)cc1 (centres undefined)	.	.	47	.	.	.
COc1ccc(NC2c3ccccc3C(=O)N2c2ccccn2)cc1 (centres undefined)	.	.	83	.	.	.
CNC(=O)[C@H]1C[C@]2(CCCCNC2=O)N(C(=O)Cc2ccc(OC)cc2)[C@H]1c1ccccc1	.	.	.	.	.	.
COc1ccc(CCNCc2cc3c(C)nn(-c4ccc(Cl)cc4)c3[nH]c2=O)cc1OC	.	.	78	.	.	.
COc1ccc(Cl)cc1NC(=O)Cn1c(=O)n(CCC(=O)N2CCc3ccccc3C2)c(=O)c2ccccc21	.	.	34	.	.	.
Cc1ccc(CNc2cc(-n3cccn3)ncn2)cc1	31	.	.	.	.	.
Cc1nn(-c2ccccc2)c2c1C1(C(=O)Nc3ccccc31)C(C#N)=C(N)O2 (centres undefined)	.	.	.	.	.	.
Cc1nn(-c2ccc(Cl)cc2)c2[nH]c(=O)c(CNCCN(C)C)cc12	.	.	53	.	.	.
Cc1cn2c3c(=O)[nH]c(=O)n(C)c3nc2n1-c1ccccc1	.	.	.	.	.	.
Cc1nn(CC(=O)NC(C)c2ccccc2)c(C)c1S(=O)(=O)N(C)C (centres undefined)	.	.	.	.	.	.
CC(=O)Nc1ccc(C(=O)N2CCN(c3ccc(F)cc3)CC2)c(N2CCOCC2)c1	.	.	.	.	.	.
O=C1c2ccccc2S(=O)(=O)N1Cc1ccc2nsnc2c1	35	.	.	.	.	.
COC(=O)c1ccc(C(=O)OC)c(N2C(=O)CSCC2=O)c1	.	.	35.9	.	.	.
CC(C)N1c2ccccc2CN(Cc2ccncc2)CC1C (centres undefined)	.	.	.	.	.	.
Cc1ccc(-n2nnc(C(=O)N3CCCC(CC(N)=O)C3)c2C)cc1 (centres undefined)	.	.	.	.	.	.
SMILES	USP28 block	USP10 inh	USP8 inh	USP7 inh	OTUD3 inh	UCHL1 block
Cc1nn(-c2cccc(F)c2)c2c1C(C(=O)c1ccc3c(c1)OCCO3)CC(=O)N2 (centres undefined)	.	.	.	.	.	.
CNC(=O)c1nc(-c2ccc3cc[nH]c3c2)no1	.	.	.	.	.	.
O=C(Cc1c[nH]c2ccccc12)Nc1nc2ccccc2s1	64	.	.	.	.	.
FC(F)(F)c1cnc(/C=C/Nc2ccccc2Oc2ccccc2)c(Cl)c1	.	.	.	.	.	.
CCCCCCCCCC(CCCCCCCCCC(=O)O)O[C@H]1O[C@@H](COC(C)=O)[C@H](O)[C@@H](O)[C@H]1OC(=O)CC(=O)O (some centres undefined)	40.6	68.0	.	.	.	.
COc1ccc(OC)c(NC(=O)CS(=O)(=O)c2cn(CC(=O)N3CCC(C)CC3)c3ccccc23)c1	.	.	31.7	.	.	.
CCN(CC)c1ccc2nnc(CCC(=O)NCCN3CCOCC3)n2n1	.	.	.	.	.	.
Cc1noc(C)c1CN1CCC(NC(=O)c2cccc(C#N)c2)C1 (centres undefined)	.	.	.	.	.	.
COc1ccc(CCNC(=O)c2cnc3c(-c4cccc(C)c4)c(C)nn3c2C)cc1OC	39	.	.	.	.	.
CSc1cccc(NC2c3ccccc3C(=O)N2c2ccccc2C)c1 (centres undefined)	44	.	.	.	.	.
COc1ccc(Cn2nnc(-c3cccc(F)c3)n2)cc1F	49.1	.	.	.	.	.
COc1cccc(CNC(=O)c2ccc3c(c2)NC(=O)C2CCCN32)c1OC (centres undefined)	.	.	70	.	.	.
CC(C)c1nc2sc3c(SCC(=O)N(c4ccccc4)c4ccccc4)ncnc3c2c2c1COC(C)(C)C2	.	.	.	.	.	.
CS(=O)(=O)N1CCc2cc(C(=O)Nc3ccc(Cc4ccncc4)cc3)ccc21	75	.	.	.	.	.
Cc1cc(C)nc(SCc2cc(=O)c(OC(=O)c3ccc(F)c(F)c3)co2)n1	.	.	34.5	.	.	.
O=c1c2nnn(-c3ccccc3)c2ncn1Cc1cccc(F)c1	.	.	.	.	.	.
COc1ccc(-c2c(C(=O)O)sc3c2NC(=O)CC3c2ccccc2OC(C)C)cc1 (centres undefined)	.	.	.	.	.	.
COc1cc2c(c(OC)c1OC)-c1ccc(N3CCN(c4ccc(F)cc4)CC3)c(=O)cc1[C@@H](NC(C)=O)CC2	.	.	.	.	.	.
CCOC(=O)c1ccc(-n2c(=O)c(C#N)cc3c(=O)n4ccccc4nc32)cc1	.	.	.	.	.	.
COc1cccc(C(CC(=O)Nc2ccc3c(c2)OCCO3)n2cccc2)c1 (centres undefined)	.	.	.	.	.	32
Cc1cc2ncn(CCC(=O)Nc3ccc4c(c3)OCCO4)c2cc1C	.	.	.	.	.	.
CCS(=O)(=O)N1CCc2cc(C(=O)Nc3ccc4c(c3)OCCO4)ccc21	93	.	.	.	.	.
Cc1ccc(-c2ccc(N3CCCC3)nn2)cc1S(=O)(=O)N1CCCCC1	.	.	.	.	.	.
N#Cc1ccc(NC(=O)Nc2ccc(OCc3ccccc3)cc2)cc1	.	.	.	.	.	.

Source: PubChem
